Assay results from PubChem BioAssay AID588674 (Broad Institute, 2011).
In all, about 360,000 compounds went through this assay and about 1,800 (0.5%) were called active. The entries come from a sample that favours actives as a whole. Values without a mark were called inactive.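 Rule for the calls: active = mean inhibition of at least 75% with every replicate also reaching 75%; inconclusive = mean inhibition at least 75% but some replicate below; inactive = mean inhibition below 75%.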

Test: Shn3 3'UTR reporter decrease in osteoblasts – cell-based, Clone20 osteoblasts, firefly luciferase, set 2, Schnurri-3 inhibitor project, primary screen (AID 588674);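 note: 0% = median of neutral control wells and 100% = pilot-screen positive control compound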
Conditions: Clone20 osteoblast Shn3 3'UTR firefly luciferase, 24 h; at 12.5 µM; hits give high values

SMILES | inhibition
COc1ccccc1-n1c(SCC(=O)Nc2cccc(C(=O)O)c2)nnc1-c1ccccc1O | -11.2%
COC(=O)c1c(NC(=O)c2ccc(S(=O)(=O)N3CCOCC3)cc2)sc2c1CCN(C(C)C)C2 | -14%
O=C(NCc1ccc(F)cc1)c1cc(C2CCCCN2C(=O)c2cccs2)on1 (stereo unspecified) | 4.41%
O=[N+]([O-])c1c(NCCO)cc(Sc2nc3ccccc3s2)c2nonc12 | 93.7% (active)
CCCN(CC(=O)Nc1ccccc1OC)C(=O)CCC(=O)c1ccc(F)cc1 | 8.98%
COc1ccccc1NC(=O)CSc1nnc(Cc2cccn2C)n1-c1ccc(F)cc1 | 17%
C[n+]1cc(-c2ccccc2)oc1-c1ccccc1 | -76.7%
O=C(COC(=O)c1ccccc1SCC(=O)N1CCCC1)Nc1ccccc1OC(F)F | -12.8%
Cn1cccc1Cc1nnc(SCC(=O)NCCc2ccccc2)n1-c1ccc(F)cc1 | 87.9% (active)
COc1ccccc1NC(=O)C(C)OC(=O)c1ccc(-n2cnnn2)cc1 (stereo unspecified) | 1.76%
CC(C)(C)c1ccc(/C=C2\Oc3c(ccc(O)c3CN3CCN(CCO)CC3)C2=O)cc1 | 7.57%
COc1ccc(CN2CCOC2=O)cc1OC | 15.9%
CCc1nnc(NC(=O)CCN(c2ccc(C)cc2)S(=O)(=O)c2ccccc2)s1 | -20.5%
COc1ccc(C(c2nnnn2C2CCCC2)N2CCN(C/C=C/c3ccccc3)CC2)cc1 (stereo unspecified) | 16.4%
CN(C)CCNC(=O)c1ccc(Cl)c2cc3ccccc3nc12 | 94.1% (active)
O=C(/C=C/c1ccc([N+](=O)[O-])cc1)NCCSCc1ccco1 | -1.26%
O=C(CSc1ncnc2c1nnn2Cc1ccc(F)cc1)NC1CCCC1 | -2.06%
CC[C@H]1CN2CCc3cc(OC)c(OC)cc3[C@@H]2C[C@@H]1C[C@H]1NCCc2cc(OC)c(OC)cc21 | 94.7% (active)
CN(C)C(=O)c1ccc2c(c1)C1C3CCC(C3)C1C(c1ccccc1)N2 (stereo unspecified) | -19.2%
COc1cc(NC(=S)NCc2ccc(S(N)(=O)=O)cc2)cc(OC)c1 | 2.83%
Cc1cc(C)nc(N/N=C/c2c(CO)cnc(C)c2O)n1 | 39%
Cc1ccc(-c2cn3cc(C)ccc3n2)cc1 | 89% (active)
C/C(CC1CC(C)(C)OC1=O)=N/Nc1nc(-c2ccccc2)cs1 (stereo unspecified) | -73.7%

SMILES | inhibition
CC1(C)CC(=O)C=C(c2cccc3c2Oc2ccccc2S3)C1 | 22.5%
COc1ccccc1N1CCN(/N=C\C(Br)=C\c2ccccc2)CC1 | 39.8%
Cc1ccc(C)c(NC(=O)CSc2nnc(Cc3cccn3C)n2-c2ccc(F)cc2)c1 | 7.47%
COC(=O)c1sc(C(F)(F)F)c(-c2ccccc2)c1S(=O)(=O)N(C)C | 10.9%
O=C(O)c1[nH]c2ccccc2c1C(c1cccc(O)c1)c1c(C(=O)O)[nH]c2ccccc12 | 0.858%
CC(=O)N1c2ccc(S(=O)(=O)N3CCC(C(=O)N4CCN(c5ccccc5)CC4)CC3)cc2CC1C (stereo unspecified) | 74.2%
Cc1sc2ncnc(SCC(=O)NC3CCS(=O)(=O)C3)c2c1C (stereo unspecified) | -6.98%
COc1cc(/C=N/Nc2ccc(C)cc2)cc(Br)c1O | 5.6%
Cc1ccc(C)c(S(=O)(=O)N2CCN(c3ncnc4sccc34)CC2)c1 | 86.3% (active)
COc1cc(CNc2ncnc3c2ncn3[C@H]2CN(Cc3cccs3)C[C@@H](CO)O2)cc(OC)c1OC | -5.77%
COC(=O)Cc1ccc(OC(=O)C2CCN(S(=O)(=O)c3ccc(OC)c(OC)c3)CC2)cc1 | -15.3%
C[C@H](NC(=O)c1[nH]cnc1C(=O)Nc1nccs1)c1ccccc1 | -5.6%
Cc1ccc(C(=O)CN2C(=O)NC3(CCOc4ccccc43)C2=O)s1 (stereo unspecified) | -11.6%
C=CCn1c(=O)c2ccccc2n2c(SCC(=O)N3CCCc4ccccc43)nnc12 | -3.54%
Cc1ccc(Cc2c(-c3ccco3)nc3ccc(Cl)cn23)cc1 | 2.12%
CNS(=O)(=O)c1ccc2c(c1)[nH]c(=S)n2C | 12.3%
COc1ccc(Cc2nnc(SC)[nH]c2=O)cc1 | -14%
Cc1ccsc1CNn1cnnc1SCc1ccccc1F | 5.38%
Cc1nc2ccccc2cc1OCc1ccc(F)cc1 | 85.8% (active)
CNc1nc(SC)nc(N(C#N)CC(=O)OC)n1 | -9.64%
Cc1cccc(NC(=O)c2nc(S(=O)(=O)Cc3ccccc3)ncc2Cl)c1 | 96.9% (active)
O=C(NNc1ccccc1Cl)C(O)(c1cccc(C(F)(F)F)c1)c1cccc(C(F)(F)F)c1 | 20.3%
COCCn1c(SC(C)C(=O)NC2CC2)nnc1-c1cccc(C)c1 (stereo unspecified) | 1.3%
